{"source": "PubChem BioAssay (Tox21)", "note": "Records with an inconclusive call do not appear. Values without a mark were called inactive. Calls follow the shape of the dose curve; as a rule, active = well fitted activation curve with a large enough effect in the repeat runs; inconclusive = weak or mixed curves; inactive = flat fitted curve, though single readings scatter. % is scaled to controls: 0 for no effect and ±100 for the full control effect.", "data": [{"assay": "A CellTox Green Cytotoxicity Assay to monitor cytotoxicity in HEK293 cells - 24 hour (AID 1224875); also: nearly all actives have a fitted effect of over 45% in size", "conditions": "CellTox Green fluorescence; series mostly up to 76.8 µM; activity change: at the top concentration", "from_the_text": "National Center for Advancing Translational Sciences [NCATS]\nNIH Chemical Genomics Center [NCGC]\nU.S. Environmental Protection Agency [EPA]\nNational Institutes of Environmental Health Sciences [NIEHS]\nNational Toxicology Program [NTP]\nCell-based models are critical for drug discovery. Determining the natural cytotoxic effects resulting from test compounds is an essential research activity. A CellTox Green Cytotoxicity Assay to monitor cytotoxicity in real time of continues cell culture during 40 hours of the compound treatment was used to screen Tox21 10K library compounds in Hek293 cells. CellTox Green Cytotoxicity Assay is a nonlytic, homogeneous, biofluorescent method to measure cytotoxicity in cell culture after experimental manipulation. The assay system uses a proprietary asymmetric cyanine dye that is excluded from viable cells but preferentially stains the dead cell's DNA. […] Viable cells produce no appreciable increases in fluorescence. Therefore, the fluorescence signal produced by the binding interaction with dead cell DNA is proportional to cytotoxicity.\nThe mixture of Hek293 cell suspension and reagents were dispensed at 600cells/6 ul/well in 1536-well tissue culture treated black solid bottom plates using a Multidrop dispenser. After the assay plates were incubated at a 37 C/5% CO2 incubator for 5 hours, 23 nL of compounds dissolved in DMSO, positive and negative controls was transferred to the assay plate by a pintool work station. The plates were incubated at 37 C for 40 hours. The fluorescence intensity were measured at 0h, 8h, 16h, 24h, 32h and 40h time points using ViewLux plate reader during compound treatment.", "values": [{"smiles": "COc1ccc(N=Nc2cc(C)c(N=Nc3ccc(S(=O)(=O)O)cc3)cc2OC)cc1", "activity change": "-13.1%"}, {"smiles": "C=CCOC(=O)c1ccc(C(=O)OCC=C)c(C(=O)OCC=C)c1", "activity change": "-0.164%"}, {"smiles": "Cc1ccccc1OCC1CO1", "note": "(stereo not given)", "activity change": "10.9%"}, {"smiles": "CCCCCCCCCCCCC1CO1", "note": "(stereo not given)", "activity change": "-9.08%"}, {"smiles": "CC(=O)Nc1ccc(C)cc1", "activity change": "0.297%"}, {"smiles": "CC1CCC(C(C)(C)S)C(=O)C1", "note": "(stereo not given)", "activity change": "2.22%"}, {"smiles": "CCS(=O)(=O)CCn1c([N+](=O)[O-])cnc1C", "activity change": "-0.0289% [at 35.3 µM, active compounds read high]"}, {"smiles": "CN(C)CCOCCN(C)CCO", "activity change": "-1.84%"}, {"smiles": "NS(=O)(=O)c1ccccc1OC(F)(F)F", "activity change": "14%"}, {"smiles": "NC(=O)C1(N2CCCCC2)CCN(CCCC(=O)c2ccc(F)cc2)CC1", "activity change": "-6.04% [at 35.3 µM, active compounds read high]"}, {"smiles": "CCCOC(=O)CCCCC(=O)OCCC", "activity change": "-8.98%"}, {"smiles": "O=P(O)(O)OCC(O)CO", "note": "(stereo not given)", "activity change": "1.07% [at 35.3 µM, active compounds read high]"}, {"smiles": "O=S(=O)(O)c1cc(O)ccc1O", "activity change": "-8.23%"}, {"smiles": "O=c1[nH]c(=O)c2ccccc2o1", "activity change": "3.16% [at 35.3 µM, active compounds read high]"}, {"smiles": "O=CN1CCOCC1", "activity change": "1.21%"}, {"smiles": "Nc1ccc(/C=C/c2ccc(N)cc2S(=O)(=O)O)c(S(=O)(=O)O)c1", "activity change": "0.201% [at 0.29 µM, active compounds read high]"}, {"smiles": "C=CCCCCCCCCCCC", "activity change": "-0.54% [at 6.97 µM, active compounds read high]"}, {"smiles": "Nc1ccc(C(=O)OCC(O)CO)cc1", "note": "(stereo not given)", "activity change": "-3.63% [at 35.3 µM, active compounds read high]"}, {"smiles": "CCN(Cc1cccc(S(=O)(=O)O)c1)c1ccccc1", "activity change": "-17.7%"}, {"smiles": "C=CCOCC(O)CCl", "note": "(stereo not given)", "activity change": "-1.75%"}, {"smiles": "CC(=O)OC(C(=O)c1ccccc1)c1ccccc1", "note": "(stereo not given)", "activity change": "-1.2%"}, {"smiles": "C=CC(C)(O)CC/C=C(\\C)CC", "note": "(stereo not given)", "activity change": "-9.29%"}, {"smiles": "O=C(O)C(=O)Nc1cccc(-c2nn[nH]n2)c1", "activity change": "0.48% [at 35.3 µM, active compounds read high]"}, {"smiles": "NS(=O)(=O)c1cc2c(cc1Cl)NC(CC1CCCC1)NS2(=O)=O", "note": "(stereo not given)", "activity change": "-4.98% [at 35.3 µM, active compounds read high]"}, {"smiles": "CCCCCCCCCCCCC", "activity change": "-9.86%"}, {"smiles": "CC(C)CCCCCCOC(=O)C1CCCCC1C(=O)OCCCCCCC(C)C", "note": "(stereo not given)", "activity change": "3.2%"}, {"smiles": "O=S1(=O)CCCC1", "activity change": "-3.58%"}, {"smiles": "CCCCCCCC[Si](OCC)(OCC)OCC", "activity change": "-2.63%"}, {"smiles": "NS(=O)(=O)c1ccc(Cl)c(S(N)(=O)=O)c1", "activity change": "2.32% [at 35.3 µM, active compounds read high]"}, {"smiles": "CC(=O)OC(C)(C)Cc1ccccc1", "activity change": "4.42%"}, {"smiles": "CCCCC/C=C/CC(=O)OC", "activity change": "-4.68%"}, {"smiles": "CC(=O)Nc1ncc([N+](=O)[O-])s1", "activity change": "5.73% [at 35.3 µM, active compounds read high]"}, {"smiles": "O=S(=O)(O)CCO", "activity change": "1.77%"}, {"smiles": "Cc1nc([N+](=O)[O-])cn1-c1ccc([N+](=O)[O-])cc1", "activity change": "0.0392% [at 35.3 µM, active compounds read high]"}, {"smiles": "C=COCCOCCOC=C", "activity change": "-11.9%"}, {"smiles": "CC(C)(C)NCCO", "activity change": "8.1%"}, {"smiles": "CCC(CO)CO", "activity change": "-6.1%"}, {"smiles": "C1CCN2C[C@@H]3C[C@@H](CN4CCCC[C@@H]34)[C@H]2C1", "activity change": "0.444% [at 35.3 µM, active compounds read high]"}, {"smiles": "CC(C)COC(=O)CC(C(=O)OCC(C)C)S(=O)(=O)O", "note": "(stereo not given)", "activity change": "-19.2%"}, {"smiles": "CCCCCCCCCCC", "activity change": "8.9%"}]}]}
